Only some compounds are listed: those with a hit (about 9.5% of all), similar ones and a draw of the others.
NPSR antagonist – blocks cAMP signaling of the human neuropeptide S receptor; Q6W5P4; CHO-NPSR cells, cAMP TR-FRET, antagonist mode; Potency, µM (doses to about 38.3 µM), most hits filed as inhibitors; hit rate 1% among 220,000; note: nearly all actives have a fitted effect of over 50% in size
Target sequence (Q6W5P4 whole entry, looked up): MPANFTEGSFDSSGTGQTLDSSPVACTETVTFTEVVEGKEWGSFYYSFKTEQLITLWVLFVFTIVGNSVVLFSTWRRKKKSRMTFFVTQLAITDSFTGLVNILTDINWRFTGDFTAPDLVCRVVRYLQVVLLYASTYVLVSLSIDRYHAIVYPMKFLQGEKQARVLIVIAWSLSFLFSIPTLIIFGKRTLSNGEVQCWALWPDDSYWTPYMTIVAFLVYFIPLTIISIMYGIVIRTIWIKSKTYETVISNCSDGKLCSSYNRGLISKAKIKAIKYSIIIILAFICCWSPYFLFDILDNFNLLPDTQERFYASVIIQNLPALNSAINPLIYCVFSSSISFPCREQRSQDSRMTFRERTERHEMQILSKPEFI
Tau fibril ThT – inhibitors of human tau fibril formation, thioflavin T binding; recombinant tau K18 P301L, heparin-induced fibrillization, ThT fluorescence; Potency, µM (titrated, usually from 57.4 µM), hits mostly inhibitors; hit rate 2.1% among 270,000; note: nearly all actives have a fitted effect of over 55% in size
Target sequence (P10636 561-689 P618L limits assumed): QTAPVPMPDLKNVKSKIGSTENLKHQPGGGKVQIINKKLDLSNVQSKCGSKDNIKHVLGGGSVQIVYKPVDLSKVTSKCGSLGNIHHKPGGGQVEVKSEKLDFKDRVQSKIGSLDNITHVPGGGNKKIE
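Using a mix of unlabeled (15 uM) and Alexa 594-labeled (0.24 uM) tau K18 P301L, heparin-triggered fibrillization over 6 hr at 37 C was scored by ThT fluorescence.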
HPGD block – blocks human HPGD enzyme activity. P15428. purified HPGD, NADH fluorescence kinetic, PGE2 substrate. Potency, µM, hits mostly inhibitors. hit rate 4.3% among 150,000; active = well fitted inhibition curve with a large enough effect, not every such curve was filed as active; inconclusive = small, poorly fitted or top-dose-only effect, or another doubt; inactive = no such curve, though single readings can be large or run the other way
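20 nM HPGD preincubated 15 min at room temperature with compound in 50 mM Tris-HCl pH 8, 0.01% Tween 20. Started with 1 mM NAD+ and 30 uM prostaglandin E2; NADH fluorescence (360/450 nm) read 5 times over 30-s intervals, last minus first.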
Tau fibril FP – tau fibrillization inhibition (FP); K18 P301L tau heparin fibrillization, Alexa594 FP, 6 h; Potency, µM (series often up to 57.7 µM), usual class: inhibitors; hit rate 0.39% among 280,000; AID 1468; note: nearly all actives have a fitted effect of over 55% in size
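Human K18 P301L fragment (15 uM unlabeled plus 0.24 uM Alexa 594-labeled) in 100 mM sodium acetate pH 7 with compound, aggregation induced by 20 uM heparin for 6 hr at 37 C. ThT (30 uM) added for 1 hr, then Alexa 594 FP read.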
Tau fluor cs – counter-screen for tau fibril formation inhibitors; tau K18 P301L (four-repeat tau fragment) Alexa594 fluorescence, heparin fibrillization; Potency, µM (highest dose often 57.7 µM); hit rate 0.93% among 280,000; note: nearly all actives have a fitted effect of over 55% in size
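Human K18 P301L tau (15 uM unlabeled plus 0.24 uM Alexa 594-labeled, final) in 100 mM sodium acetate pH 7 was mixed with compound and 20 uM heparin and incubated 6 hr at 37 C.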
ALDH1A1 inh – ALDH1A1 (human) enzyme inhibition; P00352; Purified ALDH1A1, NADH fluorescence, propionaldehyde substrate; Potency, µM (top dose mostly 75.3 µM), actives largely listed as inhibitors; hit rate 7.3% among 220,000; active = well fitted inhibition curve with a large enough effect, not every such curve was filed as active; inconclusive = small, poorly fitted or top-dose-only effect, or another doubt; inactive = no such curve, though single readings can be large or run the other way
Large screens that a line does not name were inactive; [ ] = remark or other dose. Unless noted, calls come from the whole dose curve; as a rule, active = well fitted curve in the direction sought with a large enough effect; inconclusive = small, poorly fitted or top-dose-only effect, or another doubt; inactive = no such curve, though single readings can be large; an effect the other way counts as inactive or inconclusive.

O=[N+]([O-])c1cccc(N/N=C/c2cccc(O)c2O)c1	Tau fibril ThT 7.9µM, Tau fluor cs 16µM[quencher], ALDH1A1 inh inconclusive (no result: HPGD block)
CC(C)[C@H](NC(=O)c1ccccc1)C(=O)OCC(=O)NCc1ccc(F)cc1	none (no result: HPGD block)
N#Cc1c(N)nc2c(c1N)CC(COc1ccccc1)O2 (stereo unspecified)	none
Nc1c(C(=O)O)ccc2c1C(=O)c1ccccc1C2=O	Tau fibril ThT 10µM, ALDH1A1 inh inconclusive (no result: HPGD block)
Cc1cccc(Cn2c(=O)n(Cc3ccccc3)c(=O)c3sc4ccccc4c32)c1	none (no result: NPSR antagonist, HPGD block, ALDH1A1 inh)
CCOC(=O)c1sc(NC(=O)c2ccncc2)c(C#N)c1C	Tau fibril ThT inconclusive, HPGD block 14µM, ALDH1A1 inh 3.2µM
COC(=O)/C=C/C1c2ccccc2C(OC)C1C (stereo unspecified)	none (no result: NPSR antagonist, HPGD block)
COc1ccc(C(=O)Nc2ccc(SC(F)F)cc2)cc1	none
COC(=O)[C@@]1(Cc2ccc(OC)cc2)[C@H]2c3cc(C(=O)N4CCCC4)n(Cc4ccsc4Br)c3C[C@H]2CN1C(=O)c1ccccc1	none (no result: NPSR antagonist)
Cc1ccccc1-n1c(SCC(=O)N2CCN(c3ccccc3)CC2)nnc1-c1ccncc1	ALDH1A1 inh inconclusive
CCCCOc1ccc(C(=O)N2CCCC2)cc1	HPGD block 2.2µM, ALDH1A1 inh inconclusive
COc1ccc(CN(CC2CCCO2)S(=O)(=O)c2ccc(-n3cnnn3)c(OC)c2)cc1 (stereo unspecified)	ALDH1A1 inh inconclusive (no result: HPGD block)
Cc1ccc(-n2c(SCC(=O)NCc3ccco3)nnc2-c2cccnc2)cc1	ALDH1A1 inh inconclusive
CC(=O)N1CCN(c2ccc(NC(=S)NC(=O)/C=C/c3ccccc3)cc2)CC1	Tau fibril ThT inconclusive
FC(F)(F)c1cccc(-c2nc3nc(Cl)c(Cl)nc3[nH]2)c1	NPSR antagonist 6.31µM, HPGD block inconclusive, ALDH1A1 inh inconclusive
COc1ccc(N2C(=O)[C@@H]3[C@H](C2=O)[C@H]2c4ccccc4C=CN2[C@@H]3C(=O)Nc2ccccc2)cc1	Tau fibril ThT inconclusive, Tau fluor cs inconclusive, ALDH1A1 inh 25µM
O=C(O)C[C@H]1OCC=C2C[N@@+]3([O-])CC[C@]45c6ccccc6N[C@@H]4[C@@H]1[C@H]2C[C@H]53	none (no result: NPSR antagonist, Tau fibril ThT, Tau fibril FP, Tau fluor cs)
N#CCCN1CCCc2cc(N=Nc3ccc(C(F)(F)F)cc3)ccc21	NPSR antagonist inconclusive, Tau fibril ThT 3.55µM, Tau fibril FP inconclusive, Tau fluor cs 8.91µM[quencher] (no result: HPGD block, ALDH1A1 inh)
CCCN1C(=O)/C(=C2\SC(N3CCCCC3)=NC2=O)c2ccccc21	NPSR antagonist inconclusive, Tau fibril ThT 15.8µM, Tau fluor cs inconclusive, ALDH1A1 inh inconclusive
O=C(c1ccc(Cl)cc1)N1CCCCC(Cl)C1=O (stereo unspecified)	ALDH1A1 inh inconclusive (no result: HPGD block)
CC(=O)c1ccc(N2CCC(c3cc(-c4ccc(Cl)cc4Cl)n[nH]3)CC2)c([N+](=O)[O-])c1	Tau fibril ThT 12.6µM, Tau fibril FP inconclusive, Tau fluor cs inconclusive
CCCCn1c(NC(=O)c2ccc(Br)o2)c(S(=O)(=O)c2ccccc2)c2nc3ccccc3nc21	NPSR antagonist 10µM, Tau fibril ThT 18µM, HPGD block inconclusive, Tau fibril FP inconclusive, ALDH1A1 inh inconclusive
C/C(=C(\C#N)C(=O)NC1CCCCC1)N(C)C	HPGD block 16µM
CC(C)C[C@@H](CC(=O)N[C@@H](CCCN)CC(=O)N[C@@H]1CCNC[C@H]1C(=O)N[C@H](CC(=O)N[C@@H](CCC(=O)O)CC(=O)O)Cc1ccccc1)NC(=O)[C@@H]1CCCC[C@H]1N	none (no result: NPSR antagonist)
CC(C)(C)[C@]1(O)CCN2C[C@H]3c4ccccc4CCc4cccc(c43)[C@@H]2C1	none
COc1cccc(F)c1C(C[N+](=O)[O-])c1c(N)n(C)c(=O)n(C)c1=O (stereo unspecified)	NPSR antagonist 6.31µM (no result: Tau fibril ThT, HPGD block, ALDH1A1 inh)
COc1ccc(NS(=O)(=O)c2ccc(O)c(C(=O)OCC(=O)N3CC(C)OC(C)C3)c2)cc1 (stereo unspecified)	ALDH1A1 inh inconclusive
Cn1c(=O)c2c(SCC(N)=O)nc(CC(C)(C)C)nc2n(C)c1=O	ALDH1A1 inh inconclusive
COc1cccc(C2c3[nH]c4ccccc4c3CCN2C(=O)Cn2cncn2)c1OC (stereo unspecified)	ALDH1A1 inh 9.5µM (no result: HPGD block)
